This note sets out measurements from PubChem BioAssay (NCATS).

Several values for one entry are separate records, joined by “and”; a condition that tells them apart may be missing. Identical values can stand only once. Results filed as inconclusive are left out. Some structures have more than one record in an assay (separate samples or runs), and their calls can disagree. Activity calls are given as the source filed them. Calls come from the whole dose curve; as a rule, active = well fitted inhibition curve with a large enough effect; inconclusive = small, poorly fitted or top-dose-only effect; inactive = flat fitted curve, though single readings scatter.
% is set by controls: 0 for no effect and ±100 for the full control effect; potency is the fitted concentration of half-maximal effect.

A short description of the first test: Drug repurposing screens with cells derived from glioblastoma tumor samples (AID 1345199). Note: nearly all actives have a fitted effect of over 40% in size. To be noted: GBM patient neurospheres viability, ATP luminescence, 48 h; at 45.9 µM (top of the series); tumour line D. Put shortly: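 Four patient lines of CD133+ GBM neurospheres were screened at several concentrations; hits were retested in those lines plus three slower-growing GBM lines, using 48-hour treatment and ATP-based viability.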
With `CN1C(=O)[C@@H](NC(=O)c2cc3ccccc3[nH]2)N=C(c2ccccc2)c2ccccc21`, the activity, negative = cell killing is -1.15% (inactive).
On to `CNC(=O)NC(O)C(Cl)(Cl)Cl` (centres undefined), for which the activity, negative = cell killing was 7% (inactive).
For `CCC1(c2cnc[nH]2)Cc2ccccc2C1`, the activity, negative = cell killing is -24.8% (inactive).
With `O=C(NC(=O)c1c(F)cccc1F)Nc1cc(Cl)c(OC(F)(F)C(F)C(F)(F)F)cc1Cl` (centres undefined), the activity, negative = cell killing is -27.5% (inactive).
Take `CCCC(C)C1(CC)C(=O)N=C(S)NC1=O` (centres undefined): the activity, negative = cell killing is -14.3% (inactive).
With `CCC1(CC)C(=O)NC(=O)NC1=O`, the activity, negative = cell killing is -15.8% (inactive).
Still for that read-out and setting: for `O=C(N[C@@H]1N=C(c2ccccc2F)c2cccc3c2N(CC3)C1=O)c1cc2ccccc2[nH]1` the value was -3.25% (inactive); for `Cc1c(Cl)c(=O)oc2cc(OP(=O)(OCCCl)OCCCl)ccc12`, -23.1% (inactive).
For `C[C@H](N)[C@H](O)c1ccc(O)c(O)c1`, the activity, negative = cell killing is -15.2% (inactive).
As to `C=CCOC(Cn1ccnc1)c1ccc(Cl)cc1Cl` (centres undefined), the activity, negative = cell killing was -33.6% (inactive).
On the same count and under the same terms, the same measure for `CCN(CC)Cc1nccn1-c1ccc([N+](=O)[O-])cc1C(=O)c1ccccc1Cl`: -13.7% (inactive).

Staying with this test, now noted: GBM patient neurospheres viability, ATP luminescence, 48 h; at 46 µM (top of the series); tumour line A.
With `CNC(=O)NC(O)C(Cl)(Cl)Cl` (centres undefined), the activity, negative = cell killing is -5.01% (inactive).
As to `CCCC(C)C1(CC)C(=O)N=C(S)NC1=O` (centres undefined), the activity, negative = cell killing is -28.3% (inactive).
The same measure, in the same setting: for `CCC1(CC)C(=O)NC(=O)NC1=O` the value was -22.6% (inactive).

The test is the same for the next values; noted with them: GBM patient neurospheres viability, ATP luminescence, 48 h; at 91.6 µM (top of the series); tumour line B.
Regarding `CC(C)=CCN1CC[C@@]2(C)c3cc(O)ccc3C[C@@H]1[C@@H]2C`, the activity, negative = cell killing is -12.8% (inactive).
Still for that read-out and setting: for `CC1N=C(N)OC1c1ccccc1` (centres undefined) the value was -8.97% (inactive).
Turning to `CCCN(CCC)CCc1c[nH]c2ccccc12`, the activity, negative = cell killing was -11.3% (inactive).
Still for that read-out and setting: for `COc1ccc2c3c1O[C@H]1[C@@H](O)C=C[C@H]4[C@@H](C2)N(C)CC[C@@]341` the value was -11% (inactive).

The same test, now with this note: GBM patient neurospheres viability, ATP luminescence, 48 h; at 91.6 µM (top of the series); tumour line D.
In the case of `CC1N=C(N)OC1c1ccccc1` (centres undefined), the activity, negative = cell killing was -16.1% (inactive).
On the same count and under the same terms, the same measure for `CCCN(CCC)CCc1c[nH]c2ccccc12`: -14% (inactive).
Regarding `COc1ccc2c3c1O[C@H]1[C@@H](O)C=C[C@H]4[C@@H](C2)N(C)CC[C@@]341`, the activity, negative = cell killing is -4.9% (inactive).

The same test, now with this note: GBM patient neurospheres viability, ATP luminescence, 48 h; tumour line A.
In the case of `CC[C@H]1C[C@H]2[C@@H]3CCC4=CC(=O)CC[C@@H]4[C@H]3CC[C@]2(C)[C@H]1O`, the Potency was 10 µM (active).
Regarding `CCCCCCCCCCCC[N+](C)(C)CCOc1ccccc1`, the Potency was 12.6 µM (active).
Turning to `C=CC[C@]1(O)CC[C@H]2[C@@H]3CCC4=CC(=O)CCC4=C3C=C[C@@]21C`, the Potency is 17.8 µM (active).
Still for that read-out and setting: the same measure for `COc1cc(CC(C)N)c(OC)cc1Br` (centres undefined): 35.5 µM (active) and 12.6 µM (active); for `CC(C)=CCN1CC[C@@]2(C)c3cc(O)ccc3C[C@@H]1[C@@H]2C`: 25.1 µM (active); for `CC1N=C(N)OC1c1ccccc1` (centres undefined): 50.1 µM (active).
With `Clc1ccc(C(OCCN2CCCCC2)c2ccccc2)cc1` (centres undefined), the Potency is 3.55 µM (active).
The same measure, in the same setting: for `O=C(NC(=O)c1c(F)cccc1F)Nc1cc(Cl)c(OC(F)(F)C(F)C(F)(F)F)cc1Cl` (centres undefined) the value was 7.94 µM (active); for `CN1CCc2cc(Cl)c(O)cc2[C@H]2c3ccccc3CC[C@@H]21`, 11.2 µM (active); for `CC[C@]1(O)CC[C@H]2[C@@H]3CCC4=CCCC[C@@H]4[C@H]3CC[C@@]21C`, 10 µM (active).
As for `CC[C@H](O)C(C[C@H](C)N(C)C)(c1ccccc1)c1ccccc1`, the Potency was 44.7 µM (active).
On the same count and under the same terms, for `CCCN(CCC)CCc1c[nH]c2ccccc12` the value was 25.1 µM (active); for `COc1ccc2c3c1O[C@H]1[C@@H](O)C=C[C@H]4[C@@H](C2)N(C)CC[C@@]341`, 44.7 µM (active); for `CN(C)C(=S)SSC(=S)N(C)C`, 35.5 µM (active).
Turning to `C=CCOC(Cn1ccnc1)c1ccc(Cl)cc1Cl` (centres undefined), the Potency is 20 µM (active).
On the same count and under the same terms, for `Clc1ccc(CSC(Cn2ccnc2)c2ccc(Cl)cc2Cl)cc1` (centres undefined) the value was 2.24 µM (active).
On to `Clc1ccc(CO/N=C(\Cn2ccnc2)c2ccc(Cl)cc2Cl)c(Cl)c1`, for which the Potency was 2.82 µM (active).
Still for that read-out and setting: the same measure for `CCN(CC)Cc1nccn1-c1ccc([N+](=O)[O-])cc1C(=O)c1ccccc1Cl`: 31.6 µM (active).
